Data taken from ChEMBL document CHEMBL3988442, “University of Dundee, Small-Polar-MMV Screening Library” (2021).
For some of these results: Results with a measured potency or affinity are listed apart.

Tests used:
Set-up in all cases: scale not given: direction of the effect not stated beside the values
[1] = target: Protein translocase subunit SecA (Escherichia coli (strain K12)) (UniProt P10408); experiment: Assay to Identify E. coli SecA ATPase Inhibitors; format: functional; details: 30 µM
[2] = target: T1, Ubiquitin-activating enzyme e1, putative (Leishmania donovani (strain BPK282A1)) (UniProt E9BSI1); experiment: Leishmania donovani Ubiquitin Activating Enzyme (LdE1); format: functional; details: 30 µM
T1 sequence (whole entry): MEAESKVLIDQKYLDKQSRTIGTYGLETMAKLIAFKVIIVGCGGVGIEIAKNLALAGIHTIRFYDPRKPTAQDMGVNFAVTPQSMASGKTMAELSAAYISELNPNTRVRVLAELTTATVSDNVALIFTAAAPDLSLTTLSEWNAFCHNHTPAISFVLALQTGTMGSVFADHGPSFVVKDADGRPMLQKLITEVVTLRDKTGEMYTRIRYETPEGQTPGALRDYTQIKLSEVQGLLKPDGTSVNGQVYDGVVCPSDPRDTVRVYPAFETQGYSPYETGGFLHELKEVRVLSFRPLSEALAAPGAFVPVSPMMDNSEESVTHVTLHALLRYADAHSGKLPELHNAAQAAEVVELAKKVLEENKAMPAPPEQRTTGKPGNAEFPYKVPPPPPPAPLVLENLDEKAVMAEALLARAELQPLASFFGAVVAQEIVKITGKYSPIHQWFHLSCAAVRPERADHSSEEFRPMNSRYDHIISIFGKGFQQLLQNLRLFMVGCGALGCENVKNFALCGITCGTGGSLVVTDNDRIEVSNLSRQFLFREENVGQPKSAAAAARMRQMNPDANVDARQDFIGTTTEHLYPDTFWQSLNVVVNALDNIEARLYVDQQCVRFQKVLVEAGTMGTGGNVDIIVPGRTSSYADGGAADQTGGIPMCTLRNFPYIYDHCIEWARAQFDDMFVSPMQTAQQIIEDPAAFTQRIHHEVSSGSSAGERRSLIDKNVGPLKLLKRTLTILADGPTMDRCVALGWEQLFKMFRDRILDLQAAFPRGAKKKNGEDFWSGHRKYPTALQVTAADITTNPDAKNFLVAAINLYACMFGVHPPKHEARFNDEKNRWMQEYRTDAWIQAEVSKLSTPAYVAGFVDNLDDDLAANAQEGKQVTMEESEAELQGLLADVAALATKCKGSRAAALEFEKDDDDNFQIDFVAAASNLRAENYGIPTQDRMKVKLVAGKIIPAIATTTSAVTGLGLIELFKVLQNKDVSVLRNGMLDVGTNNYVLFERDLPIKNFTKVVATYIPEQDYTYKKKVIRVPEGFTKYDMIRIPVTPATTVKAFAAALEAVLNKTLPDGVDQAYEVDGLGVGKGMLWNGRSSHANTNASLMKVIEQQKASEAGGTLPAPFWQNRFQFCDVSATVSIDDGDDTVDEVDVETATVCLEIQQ

[3] = target: AMP-activated protein kinase, AMPK (Homo sapiens) (UniProt P54646+O43741+P54619+Q9UGJ0+Q9Y478+Q13131+Q9UGI9); experiment: AMP-dependent Kinase enzyme assay. An in vitro enzyme assay that detects ADP turnover that is directly proportional to AMPK activity. This uses naive AMPK that is activated during the assay with MK-8722; format: functional; details: 30 µM
[4] = target: Sialic acid-binding Ig-like lectin 9 (Homo sapiens) (UniProt Q9Y336); experiment: Hs-Siglec9 ALPHAscreen SOP 20170721; details: 10 µM
[5] = tested on: Trypanosoma cruzi; experiment: Trypanosoma cruzi phosphomannomutase and mannose-1-phosphate guanylyltransferase assay; format: functional; details: 10 µM
[6] = target: T2, Arginase-2, mitochondrial (Homo sapiens) (UniProt P78540); experiment: in vitro enzyme assay to detect the production of urea directly proportional to the activity of Arginase II; format: functional; details: 33.3 µM; note: in the data most compounds retested in dose-response had high values
T2 sequence (whole entry): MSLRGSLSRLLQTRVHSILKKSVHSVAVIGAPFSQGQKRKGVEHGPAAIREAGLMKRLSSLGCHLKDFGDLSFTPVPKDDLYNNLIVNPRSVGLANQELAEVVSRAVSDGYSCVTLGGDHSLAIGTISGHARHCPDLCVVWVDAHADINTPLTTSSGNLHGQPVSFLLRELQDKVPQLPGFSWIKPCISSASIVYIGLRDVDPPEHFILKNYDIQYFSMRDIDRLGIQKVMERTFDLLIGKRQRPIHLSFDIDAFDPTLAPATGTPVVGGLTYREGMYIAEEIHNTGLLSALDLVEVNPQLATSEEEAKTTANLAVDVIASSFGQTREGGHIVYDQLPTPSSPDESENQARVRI

[7] = target: T3, Proteasome subunit beta (Trypanosoma cruzi) (UniProt O96673); experiment: Trypanosoma cruzi proteasome chymotrypsin-like activity (TcProtChymo) assay.; note: in the data most compounds retested in dose-response had high values; format: functional; details: 9.37 µM
T3 sequence (whole entry): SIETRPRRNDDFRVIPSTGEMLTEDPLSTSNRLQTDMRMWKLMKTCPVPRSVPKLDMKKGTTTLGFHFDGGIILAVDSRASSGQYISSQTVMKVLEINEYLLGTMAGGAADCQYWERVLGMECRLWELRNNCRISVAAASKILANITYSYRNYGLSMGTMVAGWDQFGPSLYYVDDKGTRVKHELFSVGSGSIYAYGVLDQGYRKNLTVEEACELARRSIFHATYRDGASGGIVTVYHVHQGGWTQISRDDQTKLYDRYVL

[8] = species on record: Homo sapiens; experiment: To identify inhibition of the IFN signalling (Jak-Stat) pathway via expression of an eGFP reporter gene under the control of an IFN-stimulated response element (ISRE) containing MxA promoter.; format: functional; details: 30 µM
[9] = target: T4, Tyrosyl-tRNA synthetase, putative (Trypanosoma cruzi (strain CL Brener)) (UniProt Q4DSP6); experiment: Trypanosoma cruzi tyrosyl tRNA synthetase (TcYRS) _High Tyrosine SOP; format: functional; details: 30 µM; note: in the data most compounds retested in dose-response had high values
T4 sequence (whole entry): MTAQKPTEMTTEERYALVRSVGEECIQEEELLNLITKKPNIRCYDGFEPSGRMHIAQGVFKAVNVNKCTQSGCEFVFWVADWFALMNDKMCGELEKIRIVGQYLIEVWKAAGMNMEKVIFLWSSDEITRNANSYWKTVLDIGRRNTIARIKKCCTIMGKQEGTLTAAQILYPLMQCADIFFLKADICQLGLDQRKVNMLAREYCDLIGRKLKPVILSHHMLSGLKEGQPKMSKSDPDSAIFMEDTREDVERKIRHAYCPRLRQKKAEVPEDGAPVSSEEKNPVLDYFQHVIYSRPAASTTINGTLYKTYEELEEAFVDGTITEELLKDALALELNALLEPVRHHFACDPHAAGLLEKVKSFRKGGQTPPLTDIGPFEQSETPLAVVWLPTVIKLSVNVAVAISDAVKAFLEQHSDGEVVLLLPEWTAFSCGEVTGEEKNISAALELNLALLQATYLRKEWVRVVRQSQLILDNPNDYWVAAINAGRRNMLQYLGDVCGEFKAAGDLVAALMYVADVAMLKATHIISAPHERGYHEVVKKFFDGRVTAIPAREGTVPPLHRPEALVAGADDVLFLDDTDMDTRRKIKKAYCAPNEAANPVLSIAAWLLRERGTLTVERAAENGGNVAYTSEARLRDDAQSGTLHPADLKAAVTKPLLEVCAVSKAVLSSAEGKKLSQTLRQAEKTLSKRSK

[10] = target: T4, Tyrosyl-tRNA synthetase, putative (Trypanosoma cruzi (strain CL Brener)); experiment: Trypanosoma cruzi tyrosyl tRNA synthetase (TcYRS) SOP; format: functional; details: 30 µM
[11] = target: Chromo domain-containing protein 1 (Saccharomyces cerevisiae (strain ATCC 204508 / S288c) (Baker's yeast)) (UniProt P32657); experiment: ScCHD-1 Enzyme Inhibition Assay; format: functional; details: 30 µM; note: in the data most compounds retested in dose-response had high values
Chain of Chromo domain-containing protein 1 (Saccharomyces cerevisiae (strain ATCC 204508 / S288c) (Baker's yeast)) (P32657 whole entry, the tested form may be a part): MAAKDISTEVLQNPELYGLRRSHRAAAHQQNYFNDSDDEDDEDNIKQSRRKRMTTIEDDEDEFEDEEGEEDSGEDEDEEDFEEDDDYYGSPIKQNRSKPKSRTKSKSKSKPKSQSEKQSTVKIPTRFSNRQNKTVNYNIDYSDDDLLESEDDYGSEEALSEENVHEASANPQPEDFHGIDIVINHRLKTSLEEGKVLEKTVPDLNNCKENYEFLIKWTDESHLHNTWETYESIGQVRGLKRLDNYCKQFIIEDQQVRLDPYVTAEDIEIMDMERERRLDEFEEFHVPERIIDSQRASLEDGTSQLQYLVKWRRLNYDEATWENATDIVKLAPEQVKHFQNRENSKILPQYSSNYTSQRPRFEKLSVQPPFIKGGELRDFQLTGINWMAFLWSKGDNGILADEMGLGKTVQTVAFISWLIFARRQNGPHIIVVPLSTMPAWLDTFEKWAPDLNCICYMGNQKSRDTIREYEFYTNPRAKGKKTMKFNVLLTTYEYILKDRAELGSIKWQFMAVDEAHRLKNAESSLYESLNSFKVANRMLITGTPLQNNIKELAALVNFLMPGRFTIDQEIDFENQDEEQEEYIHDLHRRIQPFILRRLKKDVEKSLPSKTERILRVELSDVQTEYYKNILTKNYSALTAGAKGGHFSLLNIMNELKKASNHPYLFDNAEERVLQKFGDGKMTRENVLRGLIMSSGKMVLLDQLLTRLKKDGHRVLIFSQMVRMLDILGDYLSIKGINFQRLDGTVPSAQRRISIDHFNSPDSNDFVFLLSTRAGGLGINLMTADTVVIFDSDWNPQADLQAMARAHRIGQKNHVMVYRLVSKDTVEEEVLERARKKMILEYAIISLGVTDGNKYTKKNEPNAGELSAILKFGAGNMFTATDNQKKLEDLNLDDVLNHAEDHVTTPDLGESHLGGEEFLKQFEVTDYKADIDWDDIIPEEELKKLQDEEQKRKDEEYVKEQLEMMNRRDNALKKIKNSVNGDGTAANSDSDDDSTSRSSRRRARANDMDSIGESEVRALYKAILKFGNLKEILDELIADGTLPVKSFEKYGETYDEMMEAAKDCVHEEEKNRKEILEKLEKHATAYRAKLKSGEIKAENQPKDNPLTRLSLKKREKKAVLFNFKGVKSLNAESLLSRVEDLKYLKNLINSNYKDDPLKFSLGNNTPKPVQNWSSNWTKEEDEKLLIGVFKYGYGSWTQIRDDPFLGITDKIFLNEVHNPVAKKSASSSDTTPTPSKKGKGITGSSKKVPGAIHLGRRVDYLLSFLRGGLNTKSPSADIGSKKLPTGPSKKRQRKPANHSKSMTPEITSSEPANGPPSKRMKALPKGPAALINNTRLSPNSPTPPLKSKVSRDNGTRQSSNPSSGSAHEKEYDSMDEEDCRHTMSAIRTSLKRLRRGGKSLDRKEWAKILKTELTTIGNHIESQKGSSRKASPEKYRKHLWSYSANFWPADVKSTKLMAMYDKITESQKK

Chain of Sialic acid-binding Ig-like lectin 9 (Homo sapiens) (Q9Y336 whole entry): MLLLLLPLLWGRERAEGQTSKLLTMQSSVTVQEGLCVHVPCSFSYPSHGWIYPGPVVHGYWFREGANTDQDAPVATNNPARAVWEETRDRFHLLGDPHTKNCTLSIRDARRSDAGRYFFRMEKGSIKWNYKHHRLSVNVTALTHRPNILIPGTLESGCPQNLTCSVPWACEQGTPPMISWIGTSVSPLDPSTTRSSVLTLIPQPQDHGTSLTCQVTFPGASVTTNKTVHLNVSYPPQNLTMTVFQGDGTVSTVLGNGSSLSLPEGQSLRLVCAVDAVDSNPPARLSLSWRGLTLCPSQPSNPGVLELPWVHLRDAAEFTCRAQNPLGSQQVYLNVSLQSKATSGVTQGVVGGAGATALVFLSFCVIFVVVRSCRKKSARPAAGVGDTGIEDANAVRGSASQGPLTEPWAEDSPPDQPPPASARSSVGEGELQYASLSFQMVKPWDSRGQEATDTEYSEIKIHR
Chain of Protein translocase subunit SecA (Escherichia coli (strain K12)) (P10408 whole entry): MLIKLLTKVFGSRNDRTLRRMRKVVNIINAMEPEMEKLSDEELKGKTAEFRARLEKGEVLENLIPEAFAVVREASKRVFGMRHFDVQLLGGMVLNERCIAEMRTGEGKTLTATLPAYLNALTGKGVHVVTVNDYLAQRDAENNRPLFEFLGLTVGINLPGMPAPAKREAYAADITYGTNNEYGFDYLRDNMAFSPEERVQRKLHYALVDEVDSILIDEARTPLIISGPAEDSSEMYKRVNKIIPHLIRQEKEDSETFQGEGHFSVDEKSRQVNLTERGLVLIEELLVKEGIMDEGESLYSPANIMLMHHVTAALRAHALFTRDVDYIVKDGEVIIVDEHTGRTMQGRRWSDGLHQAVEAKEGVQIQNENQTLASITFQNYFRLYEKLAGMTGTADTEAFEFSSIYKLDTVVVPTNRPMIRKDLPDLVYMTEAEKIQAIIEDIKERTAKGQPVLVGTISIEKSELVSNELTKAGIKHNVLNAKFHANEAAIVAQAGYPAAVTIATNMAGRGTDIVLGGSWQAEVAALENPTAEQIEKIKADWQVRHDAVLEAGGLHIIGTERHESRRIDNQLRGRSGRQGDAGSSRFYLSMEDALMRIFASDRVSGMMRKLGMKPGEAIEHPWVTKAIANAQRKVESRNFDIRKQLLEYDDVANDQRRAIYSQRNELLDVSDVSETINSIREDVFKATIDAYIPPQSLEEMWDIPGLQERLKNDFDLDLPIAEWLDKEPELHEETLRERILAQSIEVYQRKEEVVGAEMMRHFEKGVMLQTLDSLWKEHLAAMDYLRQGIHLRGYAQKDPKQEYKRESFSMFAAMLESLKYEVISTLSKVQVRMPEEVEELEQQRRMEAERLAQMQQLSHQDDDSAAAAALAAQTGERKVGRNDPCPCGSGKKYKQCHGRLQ

Structure (SMILES)	Percent Effect [1]	Percent Effect [2]	Percent Effect [3]	Percent Effect [4]	Percent Effect [5]	Percent Effect [6]	Percent Effect [7]	Percent Effect [8]	Percent Effect [9]	Percent Effect [10]	Percent Effect [11]
O=C(Nc1cnn(CCN2CCOCC2)c1)c1ccccn1	-3.13%	10.5%	3.43%	9.01%	3.38%	0%	5.85%	-7.34%	5.39%	12.2%	0.887%
O=C1CCC(C(=O)NCc2nncn2-c2ccccc2)CN1 (stereo unspecified)	-6.76%	10.8%	-10.2%	20.8%	3.68%	-7.21%	1.8%	7.93%	2.46%	23.5%	-12.7%
O=C1CC(c2ccccc2F)c2c(n3ccsc3nc2=O)N1 (stereo unspecified)	-2.59%	9.33%	1.41%	7.25%	2.95%	-5.46%	7.76%	2.76%	4.23%	12.8%	-9.93%
Cc1nn(C)c(N2CCOCC2)c1CNC1CCc2ccccc2C1 (stereo unspecified)	-2.57%	15.2%	-15%	9.25%	3.12%	-2.28%	-2.87%	8.26%	9.36%	16.5%	-4.44%
Cc1noc(C)c1C(=O)NCC(c1ccc(F)cc1)N(C)C (stereo unspecified)	-3.62%	8.11%	1.69%	-12.4%	-3.25%	0.924%	0.898%	16.5%	5.94%	13.4%	0.216%
Cc1cc(=O)[nH]c(CCNC(=O)C(c2ccc(F)cc2)N(C)C)n1 (stereo unspecified)	6.03%	11%	-3.97%	1.73%	-5.75%	-14%	13.3%	26.9%	10.4%	11.1%	0.214%
CN(Cc1ccsc1)C(=O)c1cccc(S(=O)(=O)NC(C)(C)C)c1	-1.82%	23.4%	-6.77%	-1.29%	3%	-3.56%	12%	18.1%	6.8%	12.2%	-7.59%
Cc1ccc(CC(=O)NCCCNS(C)(=O)=O)cc1	-0.957%	13.9%	3.16%	0.198%	-2.56%	-1.94%	14.8%	-1.21%	6.25%	15.2%	-16.2%
COc1cccc(C(=O)Nc2cc(CC(C)C)nn2C)c1	-4.81%	-5.2%	-7.56%	6.82%	6.74%	-6.41%	3.04%	11%	4.85%	14.6%	-5.36%
Cn1cccc1C(=O)N1CCN(Cc2ccncc2)c2ncccc2C1	1.82%	13.3%	9.01%	8.59%	-4.83%	-57.2%	12.1%	13.8%	8.33%	10%	-5.07%
CCOCC1CN(Cc2ccoc2)Cc2ncn(CC3CC3)c21 (stereo unspecified)	-8.23%	-2.7%	0.834%	4.02%	-2.34%	-0.833%	10.1%	3.58%	4.95%	-1.22%	-0.436%
